# Assay results published in PMC7862700, “An all-to-all approach to the identification of sequence-specific readers for epigenetic DNA modifications on cytosine”.
# Columns and labels:
# Experiment in all cases: DAPPL (digital affinity profiling via proximity ligation, sequencing); 10 mM Tris-HCl pH 7.5, 50 mM NaCl, 1 mM DTT, 4% glycerol, room temperature, 30 min; GST-TFs on glutathione beads, 16-mer random dsDNA library, 0.1% formaldehyde crosslink after washing; high values mean tight binding
# FLI1 = molecular target: T1, FLI1 (Homo sapiens, UniProt Q01543 1-452); details: protein: recombinant; tags: N-terminal GST; dsDNA, one strand shown
# T1 sequence: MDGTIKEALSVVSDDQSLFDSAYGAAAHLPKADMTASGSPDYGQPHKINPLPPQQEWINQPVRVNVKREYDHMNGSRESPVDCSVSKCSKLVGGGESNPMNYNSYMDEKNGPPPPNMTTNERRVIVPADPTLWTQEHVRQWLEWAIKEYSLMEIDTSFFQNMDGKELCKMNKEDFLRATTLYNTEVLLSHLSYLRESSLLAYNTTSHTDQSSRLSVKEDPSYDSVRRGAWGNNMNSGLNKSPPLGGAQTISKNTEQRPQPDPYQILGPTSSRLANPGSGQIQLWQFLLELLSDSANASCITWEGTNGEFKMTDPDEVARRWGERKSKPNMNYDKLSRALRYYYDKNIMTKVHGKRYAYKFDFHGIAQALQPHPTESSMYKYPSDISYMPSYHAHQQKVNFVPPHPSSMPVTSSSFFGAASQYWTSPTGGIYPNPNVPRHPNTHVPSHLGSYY
# In short: (§1)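 A tag-only sample was pooled with DNA-barcoded human transcription factors that had been expressed in yeast as GST fusions and captured on glutathione beads. The pools were incubated for 30 min at room temperature with 200 nmole of a random double-stranded 16-mer DNA library in Tris/NaCl/DTT/glycerol buffer, then washed, crosslinked with 0.1% formaldehyde, proximity-ligated (BsaI/T4 ligase, 1 h, 37 °C), PCR-amplified and sequenced on an Illumina NextSeq500. Binding signal is each hexamer's read frequency for a factor divided by its frequency for the tag-only sample.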
# ELK1 = molecular target: T2, ELK1 (Homo sapiens, UniProt P19419 1-428); details: protein: recombinant; tags: N-terminal GST; dsDNA, one strand shown
# T2 sequence: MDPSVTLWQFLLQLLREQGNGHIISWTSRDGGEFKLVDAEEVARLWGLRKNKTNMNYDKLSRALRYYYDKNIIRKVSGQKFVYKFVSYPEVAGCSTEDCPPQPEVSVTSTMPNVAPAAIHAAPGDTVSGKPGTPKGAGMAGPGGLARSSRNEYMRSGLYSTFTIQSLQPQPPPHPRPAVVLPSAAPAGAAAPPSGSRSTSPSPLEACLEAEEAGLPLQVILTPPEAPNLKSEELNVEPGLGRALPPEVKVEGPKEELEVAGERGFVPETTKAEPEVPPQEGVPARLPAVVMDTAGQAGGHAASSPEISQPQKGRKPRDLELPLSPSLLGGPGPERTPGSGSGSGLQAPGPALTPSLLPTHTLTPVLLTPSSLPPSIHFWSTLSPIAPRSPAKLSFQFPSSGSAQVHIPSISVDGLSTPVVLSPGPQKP
# In short: as §1
# GABPA = molecular target: T3, GABPA (Homo sapiens, UniProt Q06546 1-454); details: protein: recombinant; tags: N-terminal GST; dsDNA, one strand shown
# T3 sequence: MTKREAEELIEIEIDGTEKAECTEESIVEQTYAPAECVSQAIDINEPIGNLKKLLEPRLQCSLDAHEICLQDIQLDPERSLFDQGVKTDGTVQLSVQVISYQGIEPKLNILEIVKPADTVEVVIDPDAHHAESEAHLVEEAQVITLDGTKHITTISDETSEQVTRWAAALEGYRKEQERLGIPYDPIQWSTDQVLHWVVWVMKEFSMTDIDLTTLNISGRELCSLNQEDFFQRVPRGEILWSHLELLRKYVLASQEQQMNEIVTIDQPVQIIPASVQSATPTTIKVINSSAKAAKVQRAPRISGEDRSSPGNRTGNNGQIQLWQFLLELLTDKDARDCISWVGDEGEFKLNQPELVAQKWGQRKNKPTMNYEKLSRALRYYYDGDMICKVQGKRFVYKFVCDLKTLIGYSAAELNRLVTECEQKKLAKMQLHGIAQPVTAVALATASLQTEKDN
# In short: as §1
# ERG = molecular target: T4, ERG (Homo sapiens, UniProt P11308 1-479); details: protein: recombinant; tags: N-terminal GST; dsDNA, one strand shown
# T4 sequence: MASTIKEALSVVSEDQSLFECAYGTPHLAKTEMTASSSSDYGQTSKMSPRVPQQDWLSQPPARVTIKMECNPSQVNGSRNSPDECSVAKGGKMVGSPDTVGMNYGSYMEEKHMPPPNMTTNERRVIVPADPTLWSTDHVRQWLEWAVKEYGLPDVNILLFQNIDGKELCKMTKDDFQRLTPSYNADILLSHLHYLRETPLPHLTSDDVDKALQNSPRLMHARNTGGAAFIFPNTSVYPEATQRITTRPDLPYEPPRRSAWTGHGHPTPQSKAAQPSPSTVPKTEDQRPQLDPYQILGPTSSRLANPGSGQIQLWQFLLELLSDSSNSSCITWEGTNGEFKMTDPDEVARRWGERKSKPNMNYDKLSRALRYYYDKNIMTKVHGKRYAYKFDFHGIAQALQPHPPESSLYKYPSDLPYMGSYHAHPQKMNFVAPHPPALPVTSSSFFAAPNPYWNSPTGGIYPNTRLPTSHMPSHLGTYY
# In short: as §1
# ELF1 = ELF1 (Homo sapiens, UniProt P32519 1-619); details: protein: recombinant; tags: N-terminal GST; dsDNA, one strand shown
# ELF1, sequence (P32519 whole entry): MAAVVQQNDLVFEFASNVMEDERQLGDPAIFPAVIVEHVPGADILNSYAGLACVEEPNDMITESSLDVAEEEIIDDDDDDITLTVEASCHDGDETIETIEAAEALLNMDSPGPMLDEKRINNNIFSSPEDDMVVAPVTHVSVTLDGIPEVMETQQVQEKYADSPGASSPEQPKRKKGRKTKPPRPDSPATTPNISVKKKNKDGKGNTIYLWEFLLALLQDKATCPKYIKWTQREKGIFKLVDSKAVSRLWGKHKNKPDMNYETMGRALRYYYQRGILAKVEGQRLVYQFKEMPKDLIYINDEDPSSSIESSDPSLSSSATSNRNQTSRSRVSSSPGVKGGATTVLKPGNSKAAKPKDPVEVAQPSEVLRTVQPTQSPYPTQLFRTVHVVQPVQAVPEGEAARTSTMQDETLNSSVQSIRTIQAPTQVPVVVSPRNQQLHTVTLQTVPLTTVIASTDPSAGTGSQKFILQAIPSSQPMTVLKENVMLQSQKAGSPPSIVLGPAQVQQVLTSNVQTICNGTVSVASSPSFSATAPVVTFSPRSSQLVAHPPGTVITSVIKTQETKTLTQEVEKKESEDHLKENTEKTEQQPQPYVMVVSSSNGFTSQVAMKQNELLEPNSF
# In short: as §1
# EHF = molecular target: T5, EHF (Homo sapiens, UniProt Q9NZC4 1-300); details: protein: recombinant; tags: N-terminal GST; dsDNA, one strand shown
# T5 sequence: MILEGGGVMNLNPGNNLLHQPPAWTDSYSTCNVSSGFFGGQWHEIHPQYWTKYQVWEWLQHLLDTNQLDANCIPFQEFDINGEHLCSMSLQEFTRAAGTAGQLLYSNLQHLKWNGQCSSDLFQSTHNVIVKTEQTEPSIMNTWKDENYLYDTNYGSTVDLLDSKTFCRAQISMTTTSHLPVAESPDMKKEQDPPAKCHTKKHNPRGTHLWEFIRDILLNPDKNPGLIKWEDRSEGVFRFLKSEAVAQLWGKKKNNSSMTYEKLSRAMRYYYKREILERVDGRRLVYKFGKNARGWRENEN
# In short: as §1
# SPI1 = SPI1 (Homo sapiens, UniProt P17947 1-270); details: protein: recombinant; tags: N-terminal GST; dsDNA, one strand shown
# In short: as §1
# ELK3 = molecular target: T6, ELK3 (Homo sapiens, UniProt P41970 1-407); details: protein: recombinant; tags: N-terminal GST; dsDNA, one strand shown
# T6 sequence: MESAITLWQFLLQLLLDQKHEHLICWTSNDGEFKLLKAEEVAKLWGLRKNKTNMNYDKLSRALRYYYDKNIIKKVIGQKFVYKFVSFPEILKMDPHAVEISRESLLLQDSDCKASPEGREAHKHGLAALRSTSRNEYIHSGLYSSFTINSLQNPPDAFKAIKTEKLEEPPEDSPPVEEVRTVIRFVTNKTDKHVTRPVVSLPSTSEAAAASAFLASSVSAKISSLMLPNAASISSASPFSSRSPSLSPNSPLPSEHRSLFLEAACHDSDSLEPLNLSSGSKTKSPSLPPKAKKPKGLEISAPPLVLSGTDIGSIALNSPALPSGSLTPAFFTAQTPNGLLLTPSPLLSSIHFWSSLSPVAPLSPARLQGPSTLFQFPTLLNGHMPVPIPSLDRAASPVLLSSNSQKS
# In short: as §1
# FEV = molecular target: T7, FEV (Homo sapiens, UniProt Q99581 1-238); details: protein: recombinant; tags: N-terminal GST; dsDNA, one strand shown
# T7 sequence: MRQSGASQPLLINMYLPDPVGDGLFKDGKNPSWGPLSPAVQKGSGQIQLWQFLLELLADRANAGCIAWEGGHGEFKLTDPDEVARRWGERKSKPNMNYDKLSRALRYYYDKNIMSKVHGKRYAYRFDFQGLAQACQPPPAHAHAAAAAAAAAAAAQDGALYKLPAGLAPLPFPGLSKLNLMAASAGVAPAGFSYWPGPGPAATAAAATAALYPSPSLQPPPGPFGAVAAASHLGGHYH
# In short: as §1
# ETV5 = ETV5 (Homo sapiens, UniProt P41161 1-510); details: protein: recombinant; tags: N-terminal GST; dsDNA, one strand shown
# ETV5, sequence (P41161 whole entry): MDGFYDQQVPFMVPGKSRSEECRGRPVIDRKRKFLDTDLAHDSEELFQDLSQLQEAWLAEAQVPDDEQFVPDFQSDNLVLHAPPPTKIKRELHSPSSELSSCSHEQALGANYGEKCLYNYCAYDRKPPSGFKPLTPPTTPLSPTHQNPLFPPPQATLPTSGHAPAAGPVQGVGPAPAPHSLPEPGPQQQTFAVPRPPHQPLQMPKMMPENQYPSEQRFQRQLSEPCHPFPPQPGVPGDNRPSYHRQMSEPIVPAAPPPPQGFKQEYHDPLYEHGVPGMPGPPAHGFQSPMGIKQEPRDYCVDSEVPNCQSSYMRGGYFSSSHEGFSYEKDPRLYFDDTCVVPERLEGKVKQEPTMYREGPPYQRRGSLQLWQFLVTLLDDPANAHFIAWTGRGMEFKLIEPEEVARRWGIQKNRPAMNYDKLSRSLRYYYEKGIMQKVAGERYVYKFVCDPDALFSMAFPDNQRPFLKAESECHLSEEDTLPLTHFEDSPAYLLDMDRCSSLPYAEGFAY
# In short: as §1
# HSF1 = HSF1 (Homo sapiens, UniProt Q00613 1-529); details: protein: recombinant; tags: N-terminal GST; chain copies: 3; dsDNA, one strand shown
# HSF1, sequence (Q00613 whole entry): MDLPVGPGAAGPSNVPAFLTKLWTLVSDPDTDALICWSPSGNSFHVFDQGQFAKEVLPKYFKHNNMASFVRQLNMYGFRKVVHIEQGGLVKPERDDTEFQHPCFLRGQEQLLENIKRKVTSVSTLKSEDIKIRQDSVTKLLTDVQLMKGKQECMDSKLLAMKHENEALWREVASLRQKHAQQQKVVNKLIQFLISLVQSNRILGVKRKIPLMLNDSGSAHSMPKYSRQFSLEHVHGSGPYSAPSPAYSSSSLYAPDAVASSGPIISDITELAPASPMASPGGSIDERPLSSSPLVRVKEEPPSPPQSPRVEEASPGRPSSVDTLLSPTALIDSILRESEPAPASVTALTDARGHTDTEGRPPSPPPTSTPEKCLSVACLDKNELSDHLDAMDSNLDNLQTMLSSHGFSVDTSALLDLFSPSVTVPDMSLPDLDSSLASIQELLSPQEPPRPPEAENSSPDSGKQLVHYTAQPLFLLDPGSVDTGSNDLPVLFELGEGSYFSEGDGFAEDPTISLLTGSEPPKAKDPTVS
# In short: as §1
# SPIC = molecular target: T8, SPIC (Homo sapiens, UniProt Q8N5J4 1-248); details: protein: recombinant; tags: N-terminal GST; dsDNA, one strand shown
# T8 sequence: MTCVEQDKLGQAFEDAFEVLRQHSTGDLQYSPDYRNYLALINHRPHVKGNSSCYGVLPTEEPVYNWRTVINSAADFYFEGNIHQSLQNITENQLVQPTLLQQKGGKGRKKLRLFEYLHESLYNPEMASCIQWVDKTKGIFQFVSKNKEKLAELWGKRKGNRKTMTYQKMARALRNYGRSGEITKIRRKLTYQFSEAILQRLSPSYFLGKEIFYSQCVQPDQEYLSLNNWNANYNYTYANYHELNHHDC
# In short: as §1
# ELF4 = ELF4 (Homo sapiens, UniProt Q99607 1-663); details: protein: recombinant; tags: N-terminal GST; dsDNA, one strand shown
# ELF4, sequence (Q99607 whole entry): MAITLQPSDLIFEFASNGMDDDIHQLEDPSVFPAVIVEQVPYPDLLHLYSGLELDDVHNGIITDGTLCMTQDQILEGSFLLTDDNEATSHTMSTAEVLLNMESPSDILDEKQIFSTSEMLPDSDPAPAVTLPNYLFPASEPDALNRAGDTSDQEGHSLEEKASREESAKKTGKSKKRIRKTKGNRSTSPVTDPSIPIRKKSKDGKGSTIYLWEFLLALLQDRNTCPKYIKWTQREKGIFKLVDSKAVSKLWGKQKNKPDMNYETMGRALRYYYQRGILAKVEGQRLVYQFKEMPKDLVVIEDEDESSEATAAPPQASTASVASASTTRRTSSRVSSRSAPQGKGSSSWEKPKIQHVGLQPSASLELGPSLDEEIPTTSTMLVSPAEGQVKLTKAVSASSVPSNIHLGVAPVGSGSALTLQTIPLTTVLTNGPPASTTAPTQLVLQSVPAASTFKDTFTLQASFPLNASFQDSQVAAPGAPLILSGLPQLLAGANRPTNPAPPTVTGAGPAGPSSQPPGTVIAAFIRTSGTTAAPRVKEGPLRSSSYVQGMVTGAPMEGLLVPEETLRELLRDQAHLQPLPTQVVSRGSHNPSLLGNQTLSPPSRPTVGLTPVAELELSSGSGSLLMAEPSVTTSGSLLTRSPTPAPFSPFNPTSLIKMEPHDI
# In short: as §1
# ETV2 = molecular target: T9, ETV2 (Homo sapiens, UniProt O00321 1-342); details: protein: recombinant; tags: N-terminal GST; dsDNA, one strand shown
# T9 sequence: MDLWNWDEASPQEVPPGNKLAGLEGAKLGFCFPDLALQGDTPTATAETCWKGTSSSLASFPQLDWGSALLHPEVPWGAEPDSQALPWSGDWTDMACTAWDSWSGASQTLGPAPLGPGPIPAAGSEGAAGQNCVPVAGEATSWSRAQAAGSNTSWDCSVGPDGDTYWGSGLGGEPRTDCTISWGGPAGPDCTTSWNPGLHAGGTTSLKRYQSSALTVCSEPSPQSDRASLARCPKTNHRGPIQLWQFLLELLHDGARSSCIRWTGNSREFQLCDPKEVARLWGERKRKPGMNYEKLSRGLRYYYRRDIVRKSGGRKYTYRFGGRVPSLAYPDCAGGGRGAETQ
# In short: as §1
# CRX = CRX (Homo sapiens, UniProt O43186 1-299); details: protein: recombinant; tags: N-terminal GST; dsDNA, one strand shown
# CRX, sequence (O43186 whole entry): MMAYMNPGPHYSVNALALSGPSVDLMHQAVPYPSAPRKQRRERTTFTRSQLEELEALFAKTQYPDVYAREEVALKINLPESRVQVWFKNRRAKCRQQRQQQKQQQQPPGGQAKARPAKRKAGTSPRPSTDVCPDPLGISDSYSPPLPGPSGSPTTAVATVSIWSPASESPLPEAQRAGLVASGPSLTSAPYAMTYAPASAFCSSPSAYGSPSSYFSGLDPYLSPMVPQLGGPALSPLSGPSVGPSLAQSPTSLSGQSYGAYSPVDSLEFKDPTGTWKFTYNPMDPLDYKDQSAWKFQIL
# In short: as §1
# ETV1 = ETV1 (Homo sapiens, UniProt P50549 1-477); details: protein: recombinant; tags: N-terminal GST; dsDNA, one strand shown
# ETV1, sequence (P50549 whole entry): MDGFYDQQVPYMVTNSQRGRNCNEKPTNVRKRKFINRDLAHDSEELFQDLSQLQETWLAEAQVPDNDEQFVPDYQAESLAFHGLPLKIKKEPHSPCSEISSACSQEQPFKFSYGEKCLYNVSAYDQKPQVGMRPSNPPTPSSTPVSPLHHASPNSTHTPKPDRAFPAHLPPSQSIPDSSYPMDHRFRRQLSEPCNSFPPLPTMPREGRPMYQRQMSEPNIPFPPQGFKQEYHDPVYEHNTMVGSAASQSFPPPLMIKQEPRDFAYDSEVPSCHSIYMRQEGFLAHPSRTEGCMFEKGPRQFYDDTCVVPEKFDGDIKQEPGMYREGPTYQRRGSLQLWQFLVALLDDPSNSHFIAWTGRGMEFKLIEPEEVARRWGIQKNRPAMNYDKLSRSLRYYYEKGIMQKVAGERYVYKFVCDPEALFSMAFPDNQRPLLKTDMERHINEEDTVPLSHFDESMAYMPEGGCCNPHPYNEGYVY
# In short: as §1
sequence,measurement,setting,value
TAGCAG,binding signal,FLI1,"1.07 fold enrichment (6-mer frequency, TF over GST control)"
same,binding signal,ELK1,"1.08 fold enrichment (6-mer frequency, TF over GST control)"
same,binding signal,GABPA,"1.03 fold enrichment (6-mer frequency, TF over GST control)"
same,binding signal,ERG,"1.11 fold enrichment (6-mer frequency, TF over GST control)"
same,binding signal,ELF1,"1.09 fold enrichment (6-mer frequency, TF over GST control)"
same,binding signal,EHF,"1 fold enrichment (6-mer frequency, TF over GST control)"
same,binding signal,SPI1,"1 fold enrichment (6-mer frequency, TF over GST control)"
same,binding signal,ELK3,"1.19 fold enrichment (6-mer frequency, TF over GST control)"
same,binding signal,FEV,"1.03 fold enrichment (6-mer frequency, TF over GST control)"
same,binding signal,ETV5,"1.04 fold enrichment (6-mer frequency, TF over GST control)"
same,binding signal,HSF1,"1.12 fold enrichment (6-mer frequency, TF over GST control)"
same,binding signal,SPIC,"1.04 fold enrichment (6-mer frequency, TF over GST control)"
same,binding signal,ELF4,"1.05 fold enrichment (6-mer frequency, TF over GST control)"
same,binding signal,ETV2,"1.06 fold enrichment (6-mer frequency, TF over GST control)"
same,binding signal,CRX,"1.23 fold enrichment (6-mer frequency, TF over GST control)"
same,binding signal,ETV1,"1.02 fold enrichment (6-mer frequency, TF over GST control)"
